Mdm2-MdmX inh: inhibitors of human Mdm2-MdmX association, primary screen, cell-based, luminescence, split luciferase, SaOS-2, uHTS | 3% of 330,000 active | SaOS-2 split-luciferase Mdm2/MdmX complementation | Protein Mdm4 (Homo sapiens) + E3 ubiquitin-protein ligase Mdm2 (Homo sapiens), … | inhibition, % at 8 µM | AID 485346, 2010;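 active means inhibition of at least 50% at 8 µM in the primary screen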
Target sequence (O15151 whole entry, looked up): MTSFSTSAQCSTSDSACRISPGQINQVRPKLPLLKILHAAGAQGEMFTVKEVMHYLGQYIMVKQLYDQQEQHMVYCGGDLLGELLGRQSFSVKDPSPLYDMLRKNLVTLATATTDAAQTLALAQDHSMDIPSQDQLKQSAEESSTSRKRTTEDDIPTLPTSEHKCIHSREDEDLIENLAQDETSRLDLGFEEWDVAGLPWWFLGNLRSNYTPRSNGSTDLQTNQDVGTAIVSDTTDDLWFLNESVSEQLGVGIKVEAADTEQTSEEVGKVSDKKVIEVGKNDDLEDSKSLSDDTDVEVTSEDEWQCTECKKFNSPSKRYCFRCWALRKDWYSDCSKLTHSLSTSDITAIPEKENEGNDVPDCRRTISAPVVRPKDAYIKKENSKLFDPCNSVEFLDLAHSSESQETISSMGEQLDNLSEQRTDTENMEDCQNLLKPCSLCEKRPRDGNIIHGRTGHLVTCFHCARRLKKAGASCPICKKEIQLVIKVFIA
Target sequence (Q00987 whole entry, looked up): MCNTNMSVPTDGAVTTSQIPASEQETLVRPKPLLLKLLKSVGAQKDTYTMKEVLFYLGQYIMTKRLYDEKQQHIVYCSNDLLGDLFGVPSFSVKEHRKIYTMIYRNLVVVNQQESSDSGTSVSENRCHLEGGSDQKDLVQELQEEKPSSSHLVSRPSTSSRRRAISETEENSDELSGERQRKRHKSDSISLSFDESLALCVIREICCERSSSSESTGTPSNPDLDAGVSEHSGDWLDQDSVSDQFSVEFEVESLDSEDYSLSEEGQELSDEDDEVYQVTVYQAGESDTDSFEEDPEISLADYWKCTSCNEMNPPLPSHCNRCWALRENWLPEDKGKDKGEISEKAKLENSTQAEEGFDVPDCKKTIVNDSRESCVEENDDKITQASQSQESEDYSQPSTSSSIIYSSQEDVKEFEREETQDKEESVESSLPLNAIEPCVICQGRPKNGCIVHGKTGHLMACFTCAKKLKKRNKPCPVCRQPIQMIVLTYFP
Peg3 prom inh: Peg3 promoter-driven luciferase inhibitors, primary screen, cell-based, HeLa, luciferase luminescence; HeLa PEG-Prom luciferase reporter, overnight; inhibition, % at 20 µM; 1.7% of 360,000 active;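 active means inhibition of at least 50% at 20 µM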
ABHD5 PLIN5 PPI: ABHD5-PLIN5 interaction inhibitors, primary screen, cell lysate, split luciferase complementation, luminescence | Split G. princeps luciferase complementation, 4 h | inhibition, % at 4 µM | Perilipin-5 (Homo sapiens) + 1-acylglycerol-3-phosphate O-acyltransferase ABHD5 (Homo … | AID 602281, 2012 | 0.78% of 360,000 active;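 active means inhibition above the mean inhibition across every tested compound plus 3 SD, cut at about 22% in these data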;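 further: 0% = DMSO only wells and the 100% control is not disclosed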
CF NFkB block: inhibitors of PAF-induced NF-kB signaling, primary screen, cell-based, GFP fluorescence, uHTS; KKLEB NF-kB-GFP reporter, GFP fluorescence overnight; inhibition, % at 5 µM; 0.86% of 360,000 active; AID 588850, 2011;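 active means at least 50% inhibition at 5 µM, scaled per plate between neutral and stimulator controls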;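 further: PAF is a Pseudomonas aeruginosa culture filtrate used as stimulus; plate controls were PAF-stimulated DMSO wells for no effect and unstimulated DMSO wells for full effect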
HIF-2a inh: HIF-2a reporter inhibitors, primary screen, luminescence, 786-0 RCC cells; 786-0 RCC cells HIF-2a reporter, luciferase luminescence, overnight; inhibition, % at 18.8 µM; 0.72% of 360,000 active; AID 624352, 2012;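 active means inhibition of the luminescence signal of 40% or more relative to plate controls, in a single-dose primary screen at 18.75 µM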
KKLEB tox: cytotoxicity in KKLEB CF airway cells, primary screen, cytotoxicity control for CF NF-kB inhibitor project, cell-based, uHTS, fluorescence assay plates; KKLEB CF airway cells viability, ATPlite luminescence, overnight; active compounds read low; cells stimulated with P. aeruginosa culture filtrate; activity change (cytotoxicity), % at 5 µM; 0.36% of 360,000 active; AID 602141, 2011;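 active means corrected activity change at or below -50% at 5 µM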
Mdm2 MdmX conf-1: Mdm2-MdmX complex disruptors, retested hits, confirmation, luminescence, single concentration. inhibition, % at 8 µM. 55% of 10,000 active. AID 489028, 2010. Mdm2-MdmX binding, luminescent assay. shares compounds with Mdm2-MdmX inh
Full FLuc ctr: full-length luciferase signal inhibition, confirmation, counter-screen for Mdm2/MdmX interaction inhibitor project, cell-based, single concentration, SaOS-2. SaOS-2 full-length luciferase counterscreen, luminescence. AID 504607, 2011. shares compounds with Mdm2-MdmX inh. inhibition, % at 8 µM. 77% of 6,200 active;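 active means mean inhibition at 8 µM reaching about 37%, which flags the compound as non-specific, limit read from the data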;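 further: p53-null SaOS-2 cells with luciferase driven by a doxycycline-inducible promoter; compound on cells about two nights before reading with doxycycline added after day one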
CF NFkB inh conf: inhibitors of PAF-induced NF-kB signaling, retest, confirmation, cell-based, GFP fluorescence, single concentration; shares compounds with CF NFkB block; KKLEB CF airway cells, overnight; inhibition, % at 5 µM; 64% of 1,300 active;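 further: stimulus PAF is a Pseudomonas aeruginosa filtrate and not platelet activating factor; plate controls were DMSO wells with stimulus for no effect and unstimulated DMSO wells for full effect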
ABHD5-PLIN5 conf: ABHD5-PLIN5 interaction inhibitors, confirmation, biochemical, luminescence. shares compounds with ABHD5 PLIN5 PPI. inhibition, % at 4 µM. 67% of 2,200 active; in the data active means inhibition above about 23%;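 further: 0% = DMSO vehicle wells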
HNF4 split-luc: HNF4 dimerization inhibitors, counter-screen for ABHD5-PLIN5 interaction inhibitor project, biochemical, split-luciferase complementation, luminescence | shares compounds with ABHD5 PLIN5 PPI | inhibition, % at 4 µM | 77% of 2,200 active | AID 651674, 2012;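 active means mean inhibition across replicate wells exceeding the computed hit threshold, cut at about 13% in these data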;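 further: light from luciferase halves that rejoin when HNF4 fusion proteins dimerize; 0% = DMSO only wells and the 100% control is not given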
Mdm2 MdmX conf-2: retested Mdm2-MdmX interaction blockers, confirmation, cell-based, luminescence, single concentration, set 2; SaOS-2 split-luciferase Mdm2/MdmX complementation; inhibition, % at 8 µM; 99% of 740 active; AID 504601, 2011; shares compounds with HIF-2a inh;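 active means mean inhibition of the luminescence signal across two replicates at or above 26 percent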
HIF-2a inh conf: HIF-2a reporter inhibitor retest, confirmation, luminescence, 786-0 RCC cells; AID 651580, 2012; 56% of 1,800 active; inhibition, % at 18.8 µM; HIF-2a luciferase reporter luminescence, overnight; shares compounds with HIF-2a inh;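 active means mean inhibition across four replicates of at least 40 percent at the single tested concentration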
HIF-1a cs: HIF-1a luciferase reporter signal reduction – MiaPaCa-2 cells, single concentration, counter-screen for HIF-2a inhibitor project, confirmation. AID 651589, 2012. inhibition, % at 18.8 µM. MiaPaCa-2 HIF-1a luciferase reporter, desferoxamine, overnight. 72% of 1,800 active. shares compounds with HIF-2a inh;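 active means mean inhibition of the reporter signal across four replicates at the single tested dose of 50% or more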
* = called active by the depositor; nt = no result shown. This is a sample that favours compounds with a hit; in the whole collection about 4.6% have one here. Unless noted, no stated cut-off is given here; in the data, active means inhibition above about 40%; inactive means the rest.

SMILES	Mdm2-MdmX inh	Peg3 prom inh	ABHD5 PLIN5 PPI	CF NFkB block	HIF-2a inh	KKLEB tox	Mdm2 MdmX conf-1	Full FLuc ctr	ABHD5-PLIN5 conf	HNF4 split-luc	Mdm2 MdmX conf-2	HIF-2a inh conf	HIF-1a cs	others
CCC(=O)Nc1cccc(C(=O)/C=C/c2cc(Br)ccc2OC)c1	97*	104*	51*	12	84*	6	80*	59*	92*	79*	103*	84*	106*
N=c1c2c3c(sc2ncn1Nc1ccccc1)CCC3	35	-46	-14	-3	-6	-2	nt	nt	nt	nt	nt	nt	nt
COc1cc2c(OC(C)=O)c3c(c(-c4ccc5c(c4)OCO5)c2cc1OC)C(=O)OC3	86*	78*	-4	17	-46	-35	74*	48*	nt	nt	88*	nt	nt
CC(C)c1ccc(N(CC(=O)NCCCN2CCOCC2)S(=O)(=O)c2ccccc2)cc1	6	-10	-12	-42	-4	10	nt	nt	nt	nt	nt	nt	nt
CC(C)N=C(NS(=O)(=O)c1ccccc1)C(Cl)(Cl)Cl	83*	38	0	60*	84*	-19	60*	74*	nt	nt	nt	57*	35	CF NFkB inh conf=45*
CC(C)Cn1c(SCC(=O)NC2CC2)nc2ccccc21	nt	7	0	-8	11	1	nt	nt	nt	nt	nt	nt	nt
COC(=O)c1ccc2nc(-c3ccc(F)cc3)c(Cc3ccsc3)n2c1	nt	-44	7	-5	-58	-2	nt	nt	nt	nt	nt	nt	nt
Cc1cc(C)n(S(=O)(=O)/C=C/c2ccccc2)n1	73*	19	-1	9	23	7	89*	52*	nt	nt	93*	nt	nt
Cn1c(Sc2ccc(Br)cc2)c(C=O)c2ccccc21	84*	37	-2	67*	30	-12	72*	53*	nt	nt	87*	nt	nt	CF NFkB inh conf=98*
O=C(Cc1ccc(NC(=O)C2CCN(C(=O)C3CCCCC3)CC2)cc1)Nc1cccc(C(=O)N2CCCCC2)c1	nt	-7	4	-6	-2	34	nt	nt	nt	nt	nt	nt	nt
Oc1ccc(C[C@H]2CN([C@@H](Cc3ccccc3)CN3CCCC3CN3C(=S)NC[C@@H]3Cc3ccccc3)C(=S)N2CC2CCCCC2)cc1 (stereo partly drawn)	nt	nt	-5	nt	7	nt	nt	nt	nt	nt	nt	nt	nt

Screens deposited in PubChem by several laboratories.
